From PubChem BioAssay
Compounds with a hit are over-represented: about 12% of the library has one in this group of screens.
BAZ2B inh: qHTS Assay for Inhibitors of BAZ2B. Potency, µM (doses to about 114 µM), inactives show at the top dose activity change, negative = inhibition, most hits filed as inhibitors. Bromodomain adjacent to zinc finger domain protein 2B (Homo sapiens), Q9UIF8. AID 504333, 2011. actives 4.4% (n = 360,000). AlphaScreen BAZ2B-H3K14Ac peptide displacement; also: % is scaled to controls: 0 for no effect and ±100 for the full control effect; nearly all actives have a fitted effect of over 60% in size
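Complex of BAZ2B and biotin-H3K14Ac (50 nM apiece) forms over 30 min at RT, then faces library compounds up to 110 uM for another 30 min; AlphaScreen beads added, 20 min dark incubation, luminescence read.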
L3MBTL1 inh: qHTS Assay for the Inhibitors of L3MBTL1 | Potency, µM (doses to about 57.1 µM), inactives show at the highest dose activity, negative = inhibition, usual class: inhibitors | actives 0.66% (n = 230,000) | AlphaScreen L3MBTL1–H3K9me1 peptide binding | Lethal(3)malignant brain tumor-like protein 1 (Homo sapiens), Q9Y468; also: % is scaled to controls: 0 for no effect and ±100 for the full control effect; nearly all actives have a fitted effect of over 60% in size
Target sequence (Q9Y468 whole entry, looked up): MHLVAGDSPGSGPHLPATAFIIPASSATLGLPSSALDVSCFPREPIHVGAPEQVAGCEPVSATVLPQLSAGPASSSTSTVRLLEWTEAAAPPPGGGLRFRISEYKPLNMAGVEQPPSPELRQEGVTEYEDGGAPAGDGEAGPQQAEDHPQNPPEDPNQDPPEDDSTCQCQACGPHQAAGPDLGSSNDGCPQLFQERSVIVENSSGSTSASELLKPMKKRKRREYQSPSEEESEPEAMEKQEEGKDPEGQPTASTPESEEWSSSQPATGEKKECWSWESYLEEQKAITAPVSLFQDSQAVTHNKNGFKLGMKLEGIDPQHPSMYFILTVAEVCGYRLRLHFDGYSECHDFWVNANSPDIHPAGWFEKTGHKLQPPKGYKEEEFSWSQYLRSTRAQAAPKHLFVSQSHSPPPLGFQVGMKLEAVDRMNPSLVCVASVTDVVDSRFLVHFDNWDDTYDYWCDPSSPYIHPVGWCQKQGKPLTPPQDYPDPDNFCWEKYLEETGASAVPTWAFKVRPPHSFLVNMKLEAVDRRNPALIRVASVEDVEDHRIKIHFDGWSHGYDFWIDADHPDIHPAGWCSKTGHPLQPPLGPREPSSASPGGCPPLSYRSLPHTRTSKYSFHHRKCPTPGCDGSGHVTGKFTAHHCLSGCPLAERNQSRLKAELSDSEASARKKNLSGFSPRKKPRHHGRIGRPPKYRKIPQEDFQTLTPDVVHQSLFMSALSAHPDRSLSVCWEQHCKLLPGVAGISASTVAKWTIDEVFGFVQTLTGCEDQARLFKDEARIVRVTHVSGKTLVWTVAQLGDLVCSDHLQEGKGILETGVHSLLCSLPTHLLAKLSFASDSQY
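Read-out is AlphaScreen signal from streptavidin donor and nickel chelate acceptor beads (10 ug/mL final each) bridging L3MBTL1 (50 nM) and biotinylated K9-monomethylated H3(1-15) peptide (75 nM), after 30 min compound exposure at room temperature.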
Sfp inh: qHTS Assay for Inhibitors of Bacillus subtilis Sfp phosphopantetheinyl transferase (PPTase); 4'-phosphopantetheinyl transferase ffp (Bacillus subtilis), Q9F4F7; Biochemical Sfp PPTase activity, qHTS; actives 3.5% (n = 310,000); Potency, µM, for the others: largest response in the series, negative = inhibition, usual class: inhibitors; AID 1490, 2009;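 also: the enzyme is Sfp with the accession as filed and its product quenches rhodamine fluorescence; 0% = enzyme reaction without inhibitor and -100% = no enzyme wells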
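Fluorescence-quenching assay: 15 nM Sfp-PPTase preincubated 15 min at room temperature with compound, then 5 uM rhodamine-CoA and 12.5 uM BHQ-2-labelled YbbR peptide added. Fluorescence (ex 525/em 598 nm) read at start and after 30 min; difference gives rate.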
HP1b chromo inh: HTS for Inhibitors of HP1-beta Chromodomain Interactions with Methylated Histone Tails | Chromobox protein homolog 1 (Homo sapiens), P83916 | AlphaScreen HP1-beta / biotin-H3K9me3 peptide binding | Potency, µM (top dose mostly 114 µM), for the others: at the top dose activity change, negative = inhibition, hits mostly inhibitors | actives 0.56% (n = 390,000) | AID 540317, 2011; also: nearly all actives have a fitted effect of over 70% in size
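HP1-beta protein (50 nM final) preincubated 30 min at room temperature with biotinylated H3(1-18)K9me3 peptide (50 nM) in PBS pH 7.4, 0.01% Tween-20, then compound added for 30 min. AlphaScreen streptavidin donor/nickel chelate acceptor beads (10 ug/mL final), 30 min dark, luminescence read.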
G9a block: qHTS Assay for Inhibitors of Histone Lysine Methyltransferase G9a; Potency, µM (highest dose often 102 µM), inactives show top-dose activity, negative = inhibition, actives largely listed as inhibitors; actives 8.8% (n = 350,000); Histone-lysine N-methyltransferase EHMT2 (Homo sapiens), Q96KQ7; G9a H3K9 monomethylation, AlphaScreen, 2 h; also: % is scaled to controls: 0 for no effect and ±100 for the full control effect; nearly all actives have a fitted effect of over 75% in size
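AlphaScreen read-out: biotin-H3K9 peptide (500 nM) methylation by 20 nM enzyme with 20 uM SAM, 2 h at room temperature after 15 min compound preincubation; anti-monomethyl H3K9 antibody plus donor/acceptor beads, 10 min dark.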
JMJD2A Tudor inh: qHTS Assay for Inhibitors of JMJD2A-Tudor Domain; Lysine-specific demethylase 4A (Homo sapiens), O75164; AlphaScreen JMJD2A-Tudor / H3K4me3 peptide binding; Potency, µM (highest dose often 114 µM), for the others: top-dose activity change, negative = inhibition, most hits filed as inhibitors; actives 4.4% (n = 390,000); AID 504339, 2011; also: % is scaled to controls: 0 for no effect and ±100 for the full control effect; nearly all actives have a fitted effect of over 50% in size
* hit, by the source's call; ? = inconclusive; · = no result given; [ ] = dose if it differs, or a comment. Calls follow the shape of the dose curve; as a rule, active = well fitted curve in the direction sought with a large enough effect; inconclusive = small, poorly fitted or top-dose-only effect, or another doubt; inactive = no such curve, though single readings can be large; an effect the other way counts as inactive or inconclusive. Potency is read from the fitted curve at half-maximal effect.

SMILES	BAZ2B inh	L3MBTL1 inh	Sfp inh	HP1b chromo inh	G9a block	JMJD2A Tudor inh
COc1ccccc1NC(=O)CSc1ccc(-c2ccco2)nn1	?	·	44.7µM*	20.6%	?	-25.0%
Cc1ccc(C(C)(C)c2ccc(C)cc2)cc1	·	·	12.2%	·	15.8%[12.7 µM]	·
Cc1ccccc1-c1nc(SCC(=O)NCC2CCCO2)c2c(=O)n(C)c(=O)n(C)c2n1 (stereo unspecified)	7.1%	·	·	16.2%[57 µM]	15.7%[59 µM]	-11.4%
CCC(C)(C)c1ccc(Oc2ccc(N)cc2)cc1	?	-26.4%	18.3%	?	39.8µM*	56.2µM*
N#CC1=C(N)N(c2ccccc2)C(c2cccc([N+](=O)[O-])c2)C1(C#N)C#N (stereo unspecified)	?	-1.6%	-7.4%	-15.6%	44.7µM*	?
CC(=O)Oc1cccc(N2C(=O)c3cccc4c([N+](=O)[O-])ccc(c34)C2=O)c1	2.7%	6.2%	-0.2%	28.9%	39.8µM*	2.0%
Cc1ccc(N2CCN(c3ccc(C)cc3)C2c2ccncc2)cc1	-77.3%	?	44.7µM*	?	35.5µM*	-32.9%[11.4 µM]
Cc1ccc(Nc2nc(N)nc(CSC(=S)N3CCN(c4ccccc4)CC3)n2)cc1	?	?	26.3%	-12.6%	35.5µM*	?
COc1ccc(CC(=O)Nc2nn(C)c3nc4c(C)cccc4cc23)cc1	-30.9%	·	5.1%	34.0%	-23.4%	4.6%
Cc1ccc(NC(=O)c2cc(C)n(-c3ccccc3)c2C)cc1	?	-12.3%	0.3%	-18.1%	?	-29.8%
COc1ccc(OCC(=O)N2CCc3c([nH]c4ccccc34)C2c2ccccn2)cc1 (stereo unspecified)	?	-21.9%	3.8%	-13.0%	?	56.2µM*
COC(=O)C1=C[C@@H](C(=O)OC)[C@@H]2C3=C(C(=O)[C@]2(C)NC(=O)c2ccccc2)[C@H](C)n2c(=O)n(-c4ccccc4)c(=O)n2[C@@H]3C1	·	·	·	35.9%	·	-15.5%
Cc1c(N=NC2=C(O)CCCC2=O)c(=O)n(-c2ccccc2)n1C	22.4µM*	-8.4%	14.1µM*	?	8.91µM*	14.1µM*
COc1cccc(/C=N/Nc2ncnc3c2[nH]c2ccc(C)cc23)c1OC	?	·	-29.6%	14.5%	56.2µM*	-35.2%
COc1ccc(-n2c(N)c(C(=O)NCc3ccco3)sc2=S)cc1	-5.4%	-17.8%	3.6%	9.6%	?	-26.8%
O=C(/C=C\c1ccc(O)c(O)c1)O[C@@H](Cc1ccc(O)c(O)c1)C(=O)O	·	·	50.1µM*	·	·	·
COc1cccc(CNC(=O)c2ccc(Cn3c(SCc4ccccc4)nc4cccnc43)cc2)c1	-26.4%	·	·	13.8%	-24.9%[59 µM]	-17.8%
CCOC(=O)C1=C(C)OC(N)=C(C#N)C1c1ccc(C)o1 (stereo unspecified)	-21.8%	·	11.1%	44.1%	?	-21.5%
CN(C)c1ccc(-c2ccc3ncnc(NC4CC4)c3c2)cc1	·	·	13.9%	·	1.2%[0.501 µM]	·
Cc1cc(NC(=O)CCC(=O)N(CC(=O)NC2CCCC2)Cc2ccc(F)cc2)no1	-6.1%	1.6%	6.7%	19.9%	22.5%[12.7 µM]	23.3%
CC(C)(C)c1ccc(OCCNC(=S)Nc2ccccc2)cc1	-11.3%	-13.8%	1.0%	26.5%	56.8%[12.7 µM]	-15.8%
COc1cc(/C=C2\SC(=O)NC2=O)ccc1Oc1ccc([N+](=O)[O-])cc1[N+](=O)[O-]	44.7µM*	-15.3%	56.2µM*	?	10µM*	35.5µM*
CCc1c(C)c2ccc(OC(C)C(=O)NC(Cc3c[nH]c4ccc(O)cc34)C(=O)O)c(C)c2oc1=O (stereo unspecified)	?	·	-6.7%	-3.3%	·	-33.3%
Cc1ccc(S(=O)(=O)c2nc(-c3ccc(F)cc3)oc2SCC(=O)NC2CCCCC2)cc1	30.4%	·	·	51.6%	-8.9%[59 µM]	1.0%
Cc1cc(C)c2nc(-c3ccccn3)cc(C(=O)NCc3cc(C)n(C)n3)c2c1	-1.6%	-0.4%	1.9%	2.0%	8.9%[59 µM]	-5.1%
SMILES	BAZ2B inh	L3MBTL1 inh	Sfp inh	HP1b chromo inh	G9a block	JMJD2A Tudor inh
CC(=O)c1ccc(S(=O)(=O)N(C)C(C)CCc2ccco2)cc1 (stereo unspecified)	-30.3%	·	1.4%	5.4%	?	-14.0%
COc1cc(/C=N/NC(=O)C(=O)Nc2ccccn2)ccc1O	-7.7%	-0.3%	5.0%	24.1%	-19.7%	?
N#C/C(=C\c1ccc(N2CCOCC2)o1)c1nc2ccccc2[nH]1	16.1%[57.1 µM]	-21.7%	31.6µM*	6.4%	?	-2.7%[11.4 µM]
O=C(N1CCc2cc([S+](=O)([O-])N3CCN([S+](=O)([O-])c4c(F)cccc4F)CC3)ccc2C1)C(F)(F)F	·	·	·	·	·	-18.5%
O=C(c1cccnc1)N1C2C=CC(C2)C1(C(F)(F)F)C(F)(F)F (stereo unspecified)	?	·	5.0%	-17.7%	-5.8%[59 µM]	70.8µM*
C=CCc1cccc(C=Nc2cc(Br)ccc2O)c1O	?	-4.6%	?	8.6%	44.7µM*	?
COc1cc(/C=C2\SC(=O)N(c3ccccc3Cl)C2=O)cc([N+](=O)[O-])c1O	25.1µM*	?	-22.1%	?	11.2µM*	35.5µM*
